Screening data deposited in PubChem BioAssay by National Center for Advancing Translational Sciences (NCATS).
BAZ2B inh = inhibitors of human BAZ2B bromodomain; Q9UIF8; AlphaScreen BAZ2B-H3K14Ac peptide displacement; Potency, µM (doses to about 114 µM), for the others: at the top dose activity change, negative = inhibition, hits mostly inhibitors; 4.4% of 360,000 active; note: % is set by controls: 0 for no effect and ±100 for the full control effect; nearly all actives have a fitted effect of over 60% in size
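AlphaScreen luminescence quantifies BAZ2B engagement of H3K14Ac peptide; the protein and biotinylated peptide are both at 50 nM final, buffer PBS pH 7.4 with 0.01% Tween-20, all steps at room temperature.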
HP1b binding inh = HP1-beta chromodomain-methylated histone interaction inhibition. P83916. AlphaScreen HP1-beta / biotin-H3K9me3 peptide binding. Potency, µM (top dose mostly 114 µM), without a hit: at the highest dose activity change, negative = inhibition, usual class: inhibitors. 0.56% of 390,000 active. AID 540317; note: nearly all actives have a fitted effect of over 70% in size
Target sequence (P83916 whole entry, looked up): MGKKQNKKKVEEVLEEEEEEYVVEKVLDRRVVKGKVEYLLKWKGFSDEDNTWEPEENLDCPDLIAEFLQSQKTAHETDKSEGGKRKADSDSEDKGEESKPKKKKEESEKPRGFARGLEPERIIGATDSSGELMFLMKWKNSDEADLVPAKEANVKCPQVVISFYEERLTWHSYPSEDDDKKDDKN
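Compound inhibition of the preformed complex between 50 nM HP1-beta and 50 nM biotinylated H3K9me3 peptide was read by AlphaScreen. Buffer was PBS pH 7.4 with 0.01% Tween-20. Incubations ran 30 min at room temperature, with 10 ug/mL donor/acceptor beads.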
JMJD2A Tudor = JMJD2A Tudor domain (human) inhibition. AlphaScreen JMJD2A-Tudor / H3K4me3 peptide binding. Potency, µM (top dose mostly 114 µM), for the others: at the top dose activity change, negative = inhibition, most hits filed as inhibitors. 4.4% of 390,000 active. AID 504339; note: % is set by controls: 0 for no effect and ±100 for the full control effect; nearly all actives have a fitted effect of over 50% in size
L3MBTL1 block = blocks human L3MBTL1; Potency, µM (highest dose often 57.1 µM), for inactives: at the highest dose activity, negative = inhibition, actives largely listed as inhibitors; Q9Y468; AlphaScreen L3MBTL1–H3K9me1 peptide binding; 0.66% of 230,000 active; note: % is set by controls: 0 for no effect and ±100 for the full control effect; nearly all actives have a fitted effect of over 60% in size
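L3MBTL1 (50 nM) pre-complexed 30 min with biotinylated H3(1-15)K9me1 peptide (75 nM), then compounds added for 30 min at room temperature; AlphaScreen streptavidin donor/nickel chelate acceptor beads (10 ug/mL final) read after 30 min dark incubation.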
Sfp PPTase inh = inhibitors of Bacillus subtilis Sfp phosphopantetheinyl transferase; Q9F4F7; Biochemical Sfp PPTase activity, qHTS; Potency, µM, for the others: largest response in the series, negative = inhibition, usual class: inhibitors; 3.5% of 310,000 active;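 note: the enzyme is Sfp with the accession as filed and its product quenches rhodamine fluorescence; 0% = enzyme reaction without inhibitor and -100% = no enzyme wells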
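Fluorescence-quenching assay with 15 nM Sfp, 5 uM rhodamine-CoA and 12.5 uM BHQ-2-labelled ybbR peptide in pH 7.6 Hepes/MgCl2 buffer. Enzyme was pre-incubated with compound for 15 min at room temperature. Rate was taken from the 30-min fluorescence change (525/598 nm).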
G9a inh = inhibitors of human histone lysine methyltransferase G9a; G9a H3K9 monomethylation, AlphaScreen, 2 h; AID 504332; Potency, µM (series often up to 102 µM), without a hit: at the top dose activity, negative = inhibition, actives largely listed as inhibitors; 8.8% of 350,000 active; note: % is set by controls: 0 for no effect and ±100 for the full control effect; nearly all actives have a fitted effect of over 75% in size
Target sequence (Q96KQ7 913-1193 limits assumed): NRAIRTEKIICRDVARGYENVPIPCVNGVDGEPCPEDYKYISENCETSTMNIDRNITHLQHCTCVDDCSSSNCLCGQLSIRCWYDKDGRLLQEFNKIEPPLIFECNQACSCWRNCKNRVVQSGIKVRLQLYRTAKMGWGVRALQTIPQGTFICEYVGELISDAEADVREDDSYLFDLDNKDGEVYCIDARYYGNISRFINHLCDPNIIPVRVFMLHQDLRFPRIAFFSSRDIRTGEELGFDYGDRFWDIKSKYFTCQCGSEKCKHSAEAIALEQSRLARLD
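Signal arises when biotinylated H3K9 peptide, once monomethylated, bridges streptavidin donor and antibody-captured acceptor beads. Enzyme at 20 nM was preincubated 15 min with test compounds; peptide 500 nM and SAM 20 uM then reacted for 2 h.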
* hit, by the source's call; ? = inconclusive; . = no result shown; [ ] = another dose, or the depositor's remark. Compounds with a hit are over-represented: about 12% of the library has one in this group of screens. Calls come from the whole dose curve; as a rule, active = well fitted curve in the direction sought with a large enough effect; inconclusive = small, poorly fitted or top-dose-only effect, or another doubt; inactive = no such curve, though single readings can be large; an effect the other way counts as inactive or inconclusive. Potency is the fitted concentration of half-maximal effect.

SMILES	BAZ2B inh	HP1b binding inh	JMJD2A Tudor	L3MBTL1 block	Sfp PPTase inh	G9a inh
CCc1ccc(NC(=O)COc2coc(CN3CCc4ccccc4C3)cc2=O)cc1	4.6%	18.5%	-6.1%	-2.4%	.	56.2µM*
COc1cc(OC)c(S(=O)(=O)Nc2ccc(C(=O)O)cc2)cc1S(=O)(=O)Nc1ccc(C(=O)O)cc1	5.0%	21.4%	0.0%	.	16.3%	-19.0%
CCCCCCCCCC(=O)N/N=C/c1ccc(C)s1	7.4%	48.3%	-3.0%	.	11.8%	10.9%[12.7 µM]
CCc1ccc2[nH]c(=O)c(C(c3nnnn3CC3CCCO3)N3CCN4CCCC4C3)cc2c1 (stereo unspecified)	-8.2%	4.6%	-25.8%	-13.0%	35.5µM*	?
CCCOc1ccc(Oc2nc(NCC(C)C)nc(N3CCOCC3)n2)nn1	-0.3%	33.4%	-17.9%	.	.	1.6%[59 µM]
CCOC(=O)C1CCN(C(=O)c2nn(-c3ccc(C)cc3)c(=O)c3c2c2ccccc2n3C)CC1	.	21.5%	-4.0%	.	.	0.9%[59 µM]
O=S(=O)(c1ccsc1)N1CCN(c2nc(-c3cccs3)nc3ccccc23)CC1	.	.	-14.3%	.	.	.
Nc1ccccc1NC(=O)c1ccccc1	11.7%	13.9%	-22.9%	-4.5%	8.5%	16.8%[2.33 µM]
Cc1[nH]c2ccccc2c1C(=O)CSc1ccc(Cl)cc1	-25.4%	?	22.4µM*	-1.4%[11.4 µM]	14.8%	-30.4%
COc1ccc(S(=O)(=O)n2c([N+](=O)[O-])cnc2C)cc1OC	79.4µM*	71.7%	?	10.3%	10.3%	56.2µM*
COCCCNC(=O)C1CCN(c2cc(C)nc3c(-c4ccc(OC)c(OC)c4)c(C)nn23)CC1	-23.2%	47.9%	-9.1%	.	.	-33.6%[59 µM]
Cc1ccccc1C(=O)Nc1nc(-c2ccc(Br)cc2)ns1	3.0%	49.1%	13.9%	.	.	-1.0%[59 µM]
O=C1CCCC(=O)C1CS(=O)(=O)c1ccccc1	-23.0%	15.7%	-11.9%	.	20µM*	3.16µM*
O=C(CCCc1c[nH]c2ccccc12)N[C@@H](Cc1c[nH]c2ccccc12)C(=O)O	-13.4%	13.6%	-21.2%	.	8.9%	?
CCCOCc1cc(CN2CCN(c3ccccc3OC)CC2)c(O)c2ncccc12	4.47µM*	-14.1%	20µM*	.	.	?
COc1ccc(-c2n[nH]c(=S)n2/N=C/C=C\c2ccccc2OC)cc1	-27.0%	28.4%	89.1µM*	-12.0%	-20.0%	?
O=C(CN1CCN(Cc2ccccc2)CC1)N1CCCc2ccccc21	20µM*	?	4.47µM*	.	?	?
C/C(=N/O)c1ccccn1	10µM*	20.1%	?	5.4%	39.8µM*	-3.4%
c1ccc2c(c1)CCN(c1nc(CN3CCOCC3)nc3sc4c(c13)CCCC4)C2	35.5µM*	?	-33.7%[57.1 µM]	-4.1%	-21.3%	?
CCc1ccccc1N(C)C(=O)Nc1cn(CC(C)C)c(=O)c2ccccc12	12.2%[57.1 µM]	35.4%	-11.0%	.	.	-2.8%[59 µM]
Cc1cc(=O)n2[nH]c(NCc3ccc(F)cc3)nc2n1	-21.1%	22.6%	-22.9%	.	.	-41.1%[59 µM]
O=C(Nc1nnc(-c2ccncc2)s1)C1CCCO1 (stereo unspecified)	-29.5%	-9.2%	100µM*	-0.6%	-58.0%	?
Cc1ccc(C(=O)N/C(=C\c2ccccc2)C(=O)NCc2ccncc2)cc1	50.1µM*	9.7%	-4.5%	-8.2%	-1.5%	-6.8%[0.0925 µM]
CCOC(=O)c1cnc(SCC(=O)c2ccccc2)nc1N	.	3.4%	-19.5%	-0.8%	44.7µM*	28.2µM*
COC(=O)c1c(SCC(=O)Nc2cccc(C(F)(F)F)c2)[nH]c2ccccc2c1=O	-12.5%	15.3%	-11.7%	.	.	12.4%[59 µM]
SMILES	BAZ2B inh	HP1b binding inh	JMJD2A Tudor	L3MBTL1 block	Sfp PPTase inh	G9a inh
COc1cccc(NC(=O)CSc2nnc(NC(=O)NC3CCCCC3)s2)c1	-24.1%	-4.8%	-33.1%	.	.	-12.1%[59 µM]
Cc1nnc(Nc2ccccc2)n(N)c1=O	-15.0%	6.5%	?	.	15.2%	11.1%[59 µM]
CN(C)C1=NCCN1CCC1CCCC1	-0.1%	28.0%	-25.0%	7.0%	13.2%	-21.9%
O=C1NN(c2ccccc2)C(=O)/C1=C\c1cccc(OC(=O)c2cccs2)c1	56.2µM*	3.3%	?	.	50.1µM*	?
CC(=O)c1cccc(NC(=O)c2ccc(C(=O)Nc3cccc(C(C)=O)c3)nc2)c1	?	13.6%	20µM*	5.3%	-2.0%	?
CCOCc1cc(CN2CCN(c3ccccc3OC)CC2)c(O)c2ncccc12	5.62µM*	32.4%	22.4µM*	.	.	-41.8%[59 µM]
CCc1ccc(NC(=O)c2ccc(CN3C(=O)C(C)=C(c4ccc(C)cc4)S3(=O)=O)cc2)cc1	-2.0%	-16.9%	-22.0%	.	.	5.7%[59 µM]
COc1ccc(C(=O)N2c3ccc(C)cc3C(C)(c3ccccc3)CC2(C)C)cc1 (stereo unspecified)	-3.4%	11.3%	-18.3%	.	.	1.7%[59 µM]
COC(=O)c1cc(NS(=O)(=O)c2ccc3c(c2)OCCO3)ccc1Cl	-1.0%	33.1%	-14.8%	.	.	2.4%[59 µM]
CCOc1ccc(NS(=O)(=O)c2ccc(C(=O)N(C)CC(=O)Nc3cccc(OC)c3)cc2)cc1	.	16.7%	-27.5%	.	.	.
Cc1ccc(C)c(N=Nc2nc3ccccc3n2C)c1	8.91µM*	15.8µM*	25.1µM*	?	-13.6%	29.8%[0.501 µM]
O=C(O)c1cn(-c2ccc(F)cc2)c2cc(N3CCNCC3)c(F)cc2c1=O	.	23.7%	50.1µM*	.	11.2%	?
C=CCn1c(SCC(=O)NCCC2=CCCCC2)nc2ccc(Cl)cc2c1=O	-2.3%	?	28.2µM*	2.6%	21.5%	3.1%[59 µM]
CCCC(CCC(=O)Nc1cc([N+](=O)[O-])ccc1O)C(=O)O (stereo unspecified)	56.2µM*	-3.7%	-6.3%	?	-3.0%	?
O=C(/C=C/c1ccco1)N1CCN(S(=O)(=O)c2cccc([N+](=O)[O-])c2)CC1	.	?	-29.3%	-1.4%	.	.
COc1ccc(CCNC(=S)Nc2cccc3ccccc23)cc1	?	16.9%	-17.6%	-6.1%	-3.3%	-14.2%[59 µM]
CC(=O)Nc1ccc(S(=O)(=O)NC2CC(=O)N(c3ccc(C)cc3)C2)cc1 (stereo unspecified)	8.5%	0.5%	-7.6%	-5.3%	.	11.0%
COCCCNC(=O)CCCn1c(=O)c2cccn2c2cccnc21	-8.9%	-0.8%	-17.6%	.	.	-7.8%[59 µM]
Cc1ccc(-n2nc(C)c3c2OC(N)=C(C#N)C3c2ccc(C)o2)cc1 (stereo unspecified)	10µM*	-26.0%	11.2µM*	?	?	8.91µM*
O=C(Nc1ccccc1C(F)(F)F)c1ccsc1	2.4%	36.0%	19.9%	.	0.8%	47.1%
CCc1nn2c(N3CCOCC3)cc(C)nc2c1-c1ccccc1	5.7%	50.0%	14.1%	.	8.0%	32.1%
CC(C)Sc1nc2c(c(=O)[nH]c(=O)n2C)n1Cc1ccc(Cl)cc1	5.5%	?	31.6µM*	5.6%	-26.6%	?
